Only some compounds are listed: those with a hit (about 0.83% of all), similar ones and a draw of the others.
Gli-Sufu block: Gli-Sufu pathway antagonism; AID 588413; 0.74% of 340,000 active; inhibition, % at 5 µM; Sufu-KO-LIGHT fibroblasts, Gli luciferase reporter luminescence;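 active = inhibition above about 55%, limit read from the data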;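 also: 0% = DMSO-treated cells and 100% = wells with medium but no cells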
SRC1 inh: inhibitors of human steroid receptor coactivator 1 (SRC1). Q15788. HEK293 GAL4-SRC1 luciferase reporter, luminescence. inhibition, % at 3.6 µM. 0.12% of 360,000 active. AID 588354;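 active = inhibition above the campaign mean plus 3 SD, with each screening campaign given its own cutoff, cut at about 60% in these data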;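 also: 0% = DMSO treated cells and 100% = gossypol at 36 µM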
NR5A2 inv ag: suppresses constitutive activity of human LRH-1; O00482; HEK293T StAR-luciferase reporter, LRH-1 transfected, 24 h; inhibition, % at 3.6 µM; 0.13% of 360,000 active; AID 602396;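 active = inhibition above the mean inhibition of all tested compounds plus 3 SD, cut at about 73% in these data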;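 also: 0% = DMSO wells and 100% = reporter-only cells lacking LRH-1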
NCOA2 inhibitor: inhibits human steroid receptor coactivator 2 | Q15596 | HEK293 GAL4-SRC2 luciferase reporter, luminescence | inhibition, % at 9 µM | 0.17% of 370,000 active;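 active = inhibition above the mean inhibition of all tested compounds plus 3 SD, set per campaign, cut at about 52% in these data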;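 also: 0% = DMSO treated cells and 100% = cells given Gossypol at 36 µM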
NCOA3 inh: human NCOA3 inhibition; 0.17% of 360,000 active; AID 588352; inhibition, % at 3.6 µM; HEK293 GAL4-SRC3 luciferase reporter, luminescence; Q9Y6Q9;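 active = inhibition above a per-campaign cutoff, the mean of all compounds plus 3 SD, cut at about 60% in these data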;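 also: 0% = DMSO-treated cells and 100% = gossypol-treated cells at 36 µM; higher means less SRC3-driven luciferase light from the GAL4 reporter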
* marks the source's active call; other numbers are inactive results; . = no result shown.

SMILES	Gli-Sufu block	SRC1 inh	NR5A2 inv ag	NCOA2 inhibitor	NCOA3 inh
NC(=S)N1OC[C@@H]2COc3ccc4ccccc4c3[C@@H]21	-29	18	28	54*	11
COc1ccc(S(=O)(=O)N2CCOCC2)cc1NC(=O)CCNC(=O)c1ccc([N+](=O)[O-])cc1	7	55	82*	48	45
C#CC(=O)N(c1cccc(OC)c1)C(C(=O)NC1CCCC1)c1cccs1 (stereo not drawn)	0	26	81*	-15	59
Cc1c(CCC(=O)N[C@@H](C)C(=O)O)c(=O)oc2cc3oc4c(c3cc12)CCCC4	11	9	5	67*	1
C=CC[n+]1c(/C=C2\C=Cc3cc(C)ccc3N2CC)ccc2ccccc21	90*	27	89*	16	71*
CC(=O)Nc1ccc(Cl)cc1C(=O)c1ccc[nH]1	.	18	2	7	-7
CCn1c(C)cc(C(=O)COC(=O)c2ccccc2[N+](=O)[O-])c1C	87*	93*	95*	.	93*
O=C(Nc1nc2ncccn2c1-c1ccc(F)cc1)C1CC1	.	.	.	1	.
CC(C)(C)C1C/C(=C/c2ccccn2)C(=O)/C(=C/c2ccccn2)C1 (stereo not drawn)	66*	-189	63	.	-39
CCN1/C(=C/c2ccc3cc(C)cc(C)c3[n+]2CC)Sc2cc(C)ccc21	90*	24	67	-47	44
Cc1c(C)c2ccc(OCC(=O)Nc3ccccn3)c(C)c2oc1=O	51	74*	76*	69*	81*
COc1ccc(-n2cc(-c3ccc(Cl)cc3)[nH]c2=S)cc1	-46	-32	-58	-74	-34
NC1=C(Cl)C(=O)c2ccc(S(N)(=O)=O)cc2C1=O	89*	90*	95*	80*	90*
CCOC(=O)[C@@]12CCC3=C1N(CCC3)C(=O)[C@H](CC(=O)N1CCSCC1)C2	.	.	.	-6	.
O=C(Nc1ccc(Oc2ccccc2)cc1)C1CCN(c2c3c(nc4ncnn24)CCC3)CC1	70*	19	10	10	13
Cc1ccc(/C=C2/CNC/C(=C/c3ccc(C)cc3)C2=O)cc1	-2	36	80*	-54	12
CCCC(=O)NC(c1ccccc1)c1ccc2cccnc2c1O (stereo not drawn)	-11	19	11	34	26
COC(=O)c1sc(N)c(C(=O)OC)c1CSc1nnc(-c2ccccc2Cl)n1C	3	-26	13	-3	-10
Cc1cc(C(=O)NC2CCCc3c2cnn3-c2cccc(C)c2C)no1 (stereo not drawn)	34	16	-7	4	-23
c1ccc(-c2nnc(-c3ccccn3)nc2NC2CCCCC2)cc1	91*	50	67	14	78*
Cc1cc(C)c2c(N)c(C(=O)Nc3ncc(C)s3)sc2n1	67*	46	52	77*	49
O=S1(=O)c2ccc(Br)cc2OC[C@@H](c2ccccc2)N1Cc1cn(Cc2ccccc2)nn1	.	.	.	-1	.
CCn1c(Oc2ccccc2F)nc2c1c(=O)n(C)c(=O)n2C	-22	68*	26	59*	60
NC(=S)n1[nH]c(-c2ccc([N+](=O)[O-])cc2)c(N=Nc2ccccc2[N+](=O)[O-])c1=O	2	-65	1	5	-1
CN1/C(=C\C=[N+](C)c2ccccc2)C(C)(C)c2ccccc21	85*	4	6	15	11
SMILES	Gli-Sufu block	SRC1 inh	NR5A2 inv ag	NCOA2 inhibitor	NCOA3 inh
Cc1ccc(C(=O)OCC(=O)c2cc(C)n(CC3CCCO3)c2C)cc1 (stereo not drawn)	-3	-17	-26	-60	-16
COc1cccc2c1C(=O)c1c(O)c3c(c(O)c1C2=O)CC(O)(C(C)=O)CC3OC1CC(N(C)C)C(O)C(C)O1 (stereo not drawn)	69*	75*	97*	55*	85*
O=C(CCCc1ccccc1)NC1CC1	-11	-7	-9	-9	11
Oc1c(C(c2ccccc2Cl)N2CCCC2)ccc2cccnc12 (stereo not drawn)	74*	19	18	6	28
COc1ccc(Cl)cc1Nc1nc(-c2sc(NC(=O)C(C)(C)C)nc2C)cs1	15	72*	38	-33	61
Cc1c(NC(=O)C2CCCN(S(=O)(=O)c3ccccc3[N+](=O)[O-])C2)c(=O)n(-c2ccccc2)n1C (stereo not drawn)	.	.	.	-1	.
Cc1ccc(C)c(NC(=S)N=Nc2c(O)n(C)c3ccc(S(=O)(=O)N4CCOCC4)cc23)c1	48	-15	-20	-4	3
CC(COc1cccc(F)c1)CN1CCC(C(O)(c2ccccc2)c2ccccc2)CC1 (stereo not drawn)	.	.	.	-22	.
COC(=O)[C@]12C[C@H](CC(=O)N3CCN(C(=O)c4ccco4)CC3)C(=O)N(Cc3cccc4ccccc34)C1=C[C@H](COCc1ccccc1)O[C@@H]2C	.	.	.	17	.
C=CCN(C(=O)[C@@H](C1CC1)[C@@H](O)c1ccc2ccccc2c1)c1ccccc1	.	.	.	4	.
c1ccc(-c2nc(-c3ccccn3)no2)cc1	13	-25	-92	20	-13
